Results from publication PMC7862700, “An all-to-all approach to the identification of sequence-specific readers for epigenetic DNA modifications on cytosine”.

Legend:
Test in all cases: DAPPL (digital affinity profiling via proximity ligation, sequencing); 10 mM Tris-HCl pH 7.5, 50 mM NaCl, 1 mM DTT, 4% glycerol, room temperature, 30 min; GST-TFs on glutathione beads, 16-mer random dsDNA library, 0.1% formaldehyde crosslink after washing; high values mean tight binding
Settings in all cases: protein: recombinant; tags: N-terminal GST; dsDNA, one strand shown
ERF = biological target: T1, ERF (Homo sapiens, UniProt P50548 1-548)
T1 sequence: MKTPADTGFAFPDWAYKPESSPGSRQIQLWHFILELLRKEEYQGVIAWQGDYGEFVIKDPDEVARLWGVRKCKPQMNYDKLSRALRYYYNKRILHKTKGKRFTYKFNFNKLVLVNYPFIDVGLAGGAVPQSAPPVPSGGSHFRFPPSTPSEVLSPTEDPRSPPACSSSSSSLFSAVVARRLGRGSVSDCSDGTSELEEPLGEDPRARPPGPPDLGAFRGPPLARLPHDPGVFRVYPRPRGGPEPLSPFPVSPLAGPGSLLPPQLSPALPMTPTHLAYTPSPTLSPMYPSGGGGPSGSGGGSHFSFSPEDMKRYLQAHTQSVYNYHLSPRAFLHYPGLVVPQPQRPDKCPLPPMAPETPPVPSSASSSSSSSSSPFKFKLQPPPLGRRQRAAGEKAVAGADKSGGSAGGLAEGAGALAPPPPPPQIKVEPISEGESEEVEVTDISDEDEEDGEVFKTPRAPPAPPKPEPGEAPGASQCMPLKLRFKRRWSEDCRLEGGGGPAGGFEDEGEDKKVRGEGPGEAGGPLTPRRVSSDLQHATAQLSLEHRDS
Outline: (§1)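 Human transcription factors fused to GST were expressed in yeast, captured on glutathione beads, given DNA barcodes and pooled with a GST-only negative control. Pools were incubated with 200 nmole of a 16-mer random double-stranded DNA library in Tris/NaCl/DTT/glycerol buffer at room temperature for 30 min. They were then washed, crosslinked with 0.1% formaldehyde, proximity-ligated (BsaI/T4 ligase, 1 h, 37 °C), PCR-amplified and sequenced on an Illumina NextSeq500. Binding signal is each 6-mer's read frequency for a factor divided by its frequency for the GST control.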

ETV3L = biological target: T2, ETV3L (Homo sapiens, UniProt Q6ZN32 1-361)
T2 sequence: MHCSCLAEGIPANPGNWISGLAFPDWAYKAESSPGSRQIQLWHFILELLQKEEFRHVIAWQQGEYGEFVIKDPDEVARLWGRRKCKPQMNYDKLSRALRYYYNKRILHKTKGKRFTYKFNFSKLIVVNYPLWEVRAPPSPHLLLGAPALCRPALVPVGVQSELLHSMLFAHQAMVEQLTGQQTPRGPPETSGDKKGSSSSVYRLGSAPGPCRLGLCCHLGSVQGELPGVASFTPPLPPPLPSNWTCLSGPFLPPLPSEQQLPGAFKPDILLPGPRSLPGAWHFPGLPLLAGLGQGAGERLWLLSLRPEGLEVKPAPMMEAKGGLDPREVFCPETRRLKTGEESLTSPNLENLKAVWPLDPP
Outline: as §1

ETS2 = biological target: T3, ETS2 (Homo sapiens, UniProt P15036 1-469)
T3 sequence: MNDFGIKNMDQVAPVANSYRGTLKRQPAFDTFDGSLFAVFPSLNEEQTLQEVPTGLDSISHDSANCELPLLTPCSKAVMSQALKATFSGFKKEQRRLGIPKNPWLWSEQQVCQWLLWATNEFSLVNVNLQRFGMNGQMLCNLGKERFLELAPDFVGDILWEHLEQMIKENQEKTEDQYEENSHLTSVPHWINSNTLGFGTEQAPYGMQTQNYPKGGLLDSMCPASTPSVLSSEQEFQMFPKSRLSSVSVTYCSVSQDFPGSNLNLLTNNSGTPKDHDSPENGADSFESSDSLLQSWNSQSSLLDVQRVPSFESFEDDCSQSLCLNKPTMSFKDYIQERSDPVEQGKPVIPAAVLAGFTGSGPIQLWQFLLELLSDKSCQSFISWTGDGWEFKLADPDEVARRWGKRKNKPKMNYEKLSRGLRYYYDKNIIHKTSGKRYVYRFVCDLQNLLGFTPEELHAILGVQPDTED
Outline: as §1

SPDEF = biological target: T4, SPDEF (Homo sapiens, UniProt O95238 1-335)
T4 sequence: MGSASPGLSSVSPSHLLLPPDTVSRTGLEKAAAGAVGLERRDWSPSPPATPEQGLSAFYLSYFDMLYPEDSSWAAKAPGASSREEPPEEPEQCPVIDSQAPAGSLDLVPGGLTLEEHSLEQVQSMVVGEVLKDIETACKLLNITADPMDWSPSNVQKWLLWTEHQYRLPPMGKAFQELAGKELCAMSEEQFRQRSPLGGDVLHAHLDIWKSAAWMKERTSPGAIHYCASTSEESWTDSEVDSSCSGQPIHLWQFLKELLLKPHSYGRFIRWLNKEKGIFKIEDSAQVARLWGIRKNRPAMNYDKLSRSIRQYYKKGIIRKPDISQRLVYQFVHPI
Outline: as §1

ETV7 = biological target: T5, ETV7 (Homo sapiens, UniProt Q9Y603 1-341)
T5 sequence: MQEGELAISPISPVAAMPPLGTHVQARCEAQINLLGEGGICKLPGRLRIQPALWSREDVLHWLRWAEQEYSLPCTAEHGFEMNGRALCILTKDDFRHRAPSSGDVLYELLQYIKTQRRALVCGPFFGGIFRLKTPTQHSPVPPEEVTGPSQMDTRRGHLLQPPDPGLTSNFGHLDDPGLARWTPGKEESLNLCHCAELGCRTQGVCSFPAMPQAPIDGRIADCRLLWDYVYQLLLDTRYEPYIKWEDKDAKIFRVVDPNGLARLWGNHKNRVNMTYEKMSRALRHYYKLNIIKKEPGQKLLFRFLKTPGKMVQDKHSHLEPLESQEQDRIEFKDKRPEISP
Outline: as §1

ELF5 = biological target: T6, ELF5 (Homo sapiens, UniProt Q9UKW6-2 1-255)
T6 sequence: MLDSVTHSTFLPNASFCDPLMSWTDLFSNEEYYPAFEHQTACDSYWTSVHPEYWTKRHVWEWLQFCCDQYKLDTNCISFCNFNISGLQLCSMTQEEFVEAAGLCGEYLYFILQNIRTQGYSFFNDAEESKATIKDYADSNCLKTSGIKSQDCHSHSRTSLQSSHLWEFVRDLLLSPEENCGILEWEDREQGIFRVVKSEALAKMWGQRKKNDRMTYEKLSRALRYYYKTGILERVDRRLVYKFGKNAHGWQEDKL
Outline: as §1

ETV3 = biological target: T7, ETV3 (Homo sapiens, UniProt P41162-2 1-143)
T7 sequence: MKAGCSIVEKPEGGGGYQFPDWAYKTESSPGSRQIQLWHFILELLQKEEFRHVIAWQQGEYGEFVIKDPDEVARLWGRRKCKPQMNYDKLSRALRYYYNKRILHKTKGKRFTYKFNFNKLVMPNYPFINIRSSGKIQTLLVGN
Outline: as §1

ETV6 = ETV6 (Homo sapiens, UniProt P41212 1-452)
ETV6, sequence (P41212 whole entry): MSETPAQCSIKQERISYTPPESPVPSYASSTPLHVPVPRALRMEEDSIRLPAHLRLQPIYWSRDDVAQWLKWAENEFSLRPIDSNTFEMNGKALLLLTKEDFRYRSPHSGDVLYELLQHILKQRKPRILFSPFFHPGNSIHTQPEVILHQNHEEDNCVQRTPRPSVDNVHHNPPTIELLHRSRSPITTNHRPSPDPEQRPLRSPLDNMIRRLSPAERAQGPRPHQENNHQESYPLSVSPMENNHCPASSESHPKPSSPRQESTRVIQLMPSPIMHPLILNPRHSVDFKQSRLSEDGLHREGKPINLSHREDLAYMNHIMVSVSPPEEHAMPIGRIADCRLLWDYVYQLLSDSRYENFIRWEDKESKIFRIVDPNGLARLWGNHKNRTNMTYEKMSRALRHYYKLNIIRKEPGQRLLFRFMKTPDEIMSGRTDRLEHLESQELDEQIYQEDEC
Outline: as §1

Sequence	binding signal (ERF)	binding signal (ETV3L)	binding signal (ETS2)	binding signal (SPDEF)	binding signal (ETV7)	binding signal (ELF5)	binding signal (ETV3)	binding signal (ETV6)
TCCGCT	2.12 fold enrichment (6-mer frequency, TF over GST control)	2.23 fold enrichment (6-mer frequency, TF over GST control)	2.32 fold enrichment (6-mer frequency, TF over GST control)	2.51 fold enrichment (6-mer frequency, TF over GST control)	2.07 fold enrichment (6-mer frequency, TF over GST control)	2.58 fold enrichment (6-mer frequency, TF over GST control)	2.44 fold enrichment (6-mer frequency, TF over GST control)	2.44 fold enrichment (6-mer frequency, TF over GST control)
AGCACT	1.44 fold enrichment (6-mer frequency, TF over GST control)	1.42 fold enrichment (6-mer frequency, TF over GST control)	1.43 fold enrichment (6-mer frequency, TF over GST control)	1.4 fold enrichment (6-mer frequency, TF over GST control)	1.43 fold enrichment (6-mer frequency, TF over GST control)	1.52 fold enrichment (6-mer frequency, TF over GST control)	1.39 fold enrichment (6-mer frequency, TF over GST control)	1.44 fold enrichment (6-mer frequency, TF over GST control)
AAATCT	1.3 fold enrichment (6-mer frequency, TF over GST control)	1.32 fold enrichment (6-mer frequency, TF over GST control)	1.33 fold enrichment (6-mer frequency, TF over GST control)	1.25 fold enrichment (6-mer frequency, TF over GST control)	1.16 fold enrichment (6-mer frequency, TF over GST control)	1.27 fold enrichment (6-mer frequency, TF over GST control)	1.19 fold enrichment (6-mer frequency, TF over GST control)	1.24 fold enrichment (6-mer frequency, TF over GST control)
ATATCC	2.67 fold enrichment (6-mer frequency, TF over GST control)	2.57 fold enrichment (6-mer frequency, TF over GST control)	2.76 fold enrichment (6-mer frequency, TF over GST control)	4.48 fold enrichment (6-mer frequency, TF over GST control)	2.25 fold enrichment (6-mer frequency, TF over GST control)	3.58 fold enrichment (6-mer frequency, TF over GST control)	2.89 fold enrichment (6-mer frequency, TF over GST control)	2.64 fold enrichment (6-mer frequency, TF over GST control)
GATTCT	1.13 fold enrichment (6-mer frequency, TF over GST control)	1.17 fold enrichment (6-mer frequency, TF over GST control)	1.23 fold enrichment (6-mer frequency, TF over GST control)	1.09 fold enrichment (6-mer frequency, TF over GST control)	1.23 fold enrichment (6-mer frequency, TF over GST control)	1.11 fold enrichment (6-mer frequency, TF over GST control)	1.28 fold enrichment (6-mer frequency, TF over GST control)	1.19 fold enrichment (6-mer frequency, TF over GST control)
ACTAAA	1.27 fold enrichment (6-mer frequency, TF over GST control)	1.32 fold enrichment (6-mer frequency, TF over GST control)	1.3 fold enrichment (6-mer frequency, TF over GST control)	1.25 fold enrichment (6-mer frequency, TF over GST control)	1.24 fold enrichment (6-mer frequency, TF over GST control)	1.28 fold enrichment (6-mer frequency, TF over GST control)	1.21 fold enrichment (6-mer frequency, TF over GST control)	1.28 fold enrichment (6-mer frequency, TF over GST control)
GTTCTC	1.22 fold enrichment (6-mer frequency, TF over GST control)	1.35 fold enrichment (6-mer frequency, TF over GST control)	1.24 fold enrichment (6-mer frequency, TF over GST control)	1.22 fold enrichment (6-mer frequency, TF over GST control)	1.26 fold enrichment (6-mer frequency, TF over GST control)	1.25 fold enrichment (6-mer frequency, TF over GST control)	1.35 fold enrichment (6-mer frequency, TF over GST control)	1.23 fold enrichment (6-mer frequency, TF over GST control)
TCACGA	1.14 fold enrichment (6-mer frequency, TF over GST control)	1.04 fold enrichment (6-mer frequency, TF over GST control)	1.13 fold enrichment (6-mer frequency, TF over GST control)	1.17 fold enrichment (6-mer frequency, TF over GST control)	1.16 fold enrichment (6-mer frequency, TF over GST control)	1.03 fold enrichment (6-mer frequency, TF over GST control)	1.14 fold enrichment (6-mer frequency, TF over GST control)	1.16 fold enrichment (6-mer frequency, TF over GST control)
ATCTTC	1.45 fold enrichment (6-mer frequency, TF over GST control)	1.63 fold enrichment (6-mer frequency, TF over GST control)	1.6 fold enrichment (6-mer frequency, TF over GST control)	1.55 fold enrichment (6-mer frequency, TF over GST control)	1.43 fold enrichment (6-mer frequency, TF over GST control)	1.82 fold enrichment (6-mer frequency, TF over GST control)	1.49 fold enrichment (6-mer frequency, TF over GST control)	1.54 fold enrichment (6-mer frequency, TF over GST control)
CTGCTC	1.29 fold enrichment (6-mer frequency, TF over GST control)	1.43 fold enrichment (6-mer frequency, TF over GST control)	1.28 fold enrichment (6-mer frequency, TF over GST control)	1.26 fold enrichment (6-mer frequency, TF over GST control)	1.29 fold enrichment (6-mer frequency, TF over GST control)	1.29 fold enrichment (6-mer frequency, TF over GST control)	1.22 fold enrichment (6-mer frequency, TF over GST control)	1.16 fold enrichment (6-mer frequency, TF over GST control)
CTACTC	1.48 fold enrichment (6-mer frequency, TF over GST control)	1.45 fold enrichment (6-mer frequency, TF over GST control)	1.34 fold enrichment (6-mer frequency, TF over GST control)	1.29 fold enrichment (6-mer frequency, TF over GST control)	1.13 fold enrichment (6-mer frequency, TF over GST control)	1.29 fold enrichment (6-mer frequency, TF over GST control)	1.25 fold enrichment (6-mer frequency, TF over GST control)	1.3 fold enrichment (6-mer frequency, TF over GST control)
ATAAAA	1.13 fold enrichment (6-mer frequency, TF over GST control)	1.15 fold enrichment (6-mer frequency, TF over GST control)	1.17 fold enrichment (6-mer frequency, TF over GST control)	1.12 fold enrichment (6-mer frequency, TF over GST control)	1.1 fold enrichment (6-mer frequency, TF over GST control)	1.11 fold enrichment (6-mer frequency, TF over GST control)	1.15 fold enrichment (6-mer frequency, TF over GST control)	1.16 fold enrichment (6-mer frequency, TF over GST control)
GATGAC	1.45 fold enrichment (6-mer frequency, TF over GST control)	1.53 fold enrichment (6-mer frequency, TF over GST control)	1.44 fold enrichment (6-mer frequency, TF over GST control)	1.55 fold enrichment (6-mer frequency, TF over GST control)	1.61 fold enrichment (6-mer frequency, TF over GST control)	1.53 fold enrichment (6-mer frequency, TF over GST control)	1.56 fold enrichment (6-mer frequency, TF over GST control)	1.43 fold enrichment (6-mer frequency, TF over GST control)
ATACAA	1.15 fold enrichment (6-mer frequency, TF over GST control)	1.12 fold enrichment (6-mer frequency, TF over GST control)	1.19 fold enrichment (6-mer frequency, TF over GST control)	1.14 fold enrichment (6-mer frequency, TF over GST control)	1.14 fold enrichment (6-mer frequency, TF over GST control)	1.08 fold enrichment (6-mer frequency, TF over GST control)	1.08 fold enrichment (6-mer frequency, TF over GST control)	1.12 fold enrichment (6-mer frequency, TF over GST control)
TATAAT	1.25 fold enrichment (6-mer frequency, TF over GST control)	1.23 fold enrichment (6-mer frequency, TF over GST control)	1.19 fold enrichment (6-mer frequency, TF over GST control)	1.27 fold enrichment (6-mer frequency, TF over GST control)	1.17 fold enrichment (6-mer frequency, TF over GST control)	1.18 fold enrichment (6-mer frequency, TF over GST control)	1.19 fold enrichment (6-mer frequency, TF over GST control)	1.24 fold enrichment (6-mer frequency, TF over GST control)
